Results on twelve compounds are retold here after the supplement of paper PMC10127200.

Where a name gives a salt, the structure may show the parent alone.

The subject of the first assay is 786-O. In words: Euclidean distance of Cell Painting phenotypic profile (signed KS, 77 features) to DMSO centroid (dimensionless distance); 5 or 10 uM (library dependent); higher = stronger phenotypic change vs DMSO (phenoactivity). As to conditions: 48 h. The method in brief: (§1)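 Phenoactivity is computed as Euclidean distance to the median vehicle profile. The profiles, drawn from 77 Harmony features scored as signed Kolmogorov-Smirnov statistics versus same-plate vehicle wells, were corrected for plate position, correlation-weighted and replicate-averaged at the top dose. Stained cells were imaged confocally at 20X (9 fields/well) after 48 h with library compounds at 10 or 5 uM, 0.1% DMSO final, in five cancer lines and a healthy fibroblast line.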
The compound `COc1ccc2[nH]c([S@@+]([O-])Cc3ncc(C)c(OC)c3C)nc2c1` [NEXIUM (esomeprazole magnesium)] yielded an Euclidean distance of 1.31.

In the case of `CC(C)(C)NCC(O)COc1cccc2c1CC(O)C(O)C2` (configuration not stated) [Nadolol], the Euclidean distance is 0.954.

The compound `C[C@@H]1C(=O)O[C@H]2C[C@@]34[C@H]5C[C@@H](C(C)(C)C)[C@]36[C@@H](OC(=O)[C@@H]6O)O[C@@]4(C(=O)O5)[C@]21O` [Ginkgolide A] gave an Euclidean distance of 0.788.

`CS(=O)(=O)c1cccc(CNc2nc(Nc3ccc4c(c3)CCC(=O)N4)ncc2C(F)(F)F)c1` had an Euclidean distance of 3.16.

In the next assay the test system is A549. Described as above. As to conditions: 48 h. The method in brief: as §1
The compound `COc1c(C)c2c(c(O)c1C/C=C(\C)CCC(=O)OCCN1CCOCC1)C(=O)OC2` [Mycophenolate Mofetil] returned an Euclidean distance of 3.61.

Turning to `C[C@@H]1C[C@H]2[C@@H]3C[C@H](F)C4=CC(=O)C=C[C@]4(C)[C@@]3(F)[C@@H](O)C[C@]2(C)[C@@]1(O)C(=O)CO` [Flumethasone], the Euclidean distance is 2.47.

In turn, `CN(C)Cc1cccc(N=C(c2ccccc2)c2c(O)[nH]c3cc(C(=O)N(C)C)ccc23)c1` showed an Euclidean distance of 0.99.

In turn, `NC(=O)c1ncn([C@@H]2O[C@H](CO)[C@@H](O)[C@H]2O)c1N` [Acadesine] came in with an Euclidean distance of 1.3.

In turn, `CCN(CC)CCOC(=O)C(c1ccccc1)c1ccccc1` [Adiphenine HCl] came in with an Euclidean distance of 0.625.

Turning to `c1ccc(C2CN3CCSC3=N2)cc1` (single isomer, unassigned; (-)) [(-)-Tetramisole], the Euclidean distance was 1.23.

For the compound `NCCCCCC(=O)O`, the Euclidean distance was 1.89.

`NC(=O)[C@@H]1CSSCCC(=O)N[C@@H](CCCCN=C(N)N)C(=O)NCC(=O)N[C@@H](CC(=O)O)C(=O)N[C@@H](Cc2c[nH]c3ccccc23)C(=O)N2CCC[C@H]2C(=O)N1` [Eptifibatide Acetate]: the Euclidean distance came to 1.02.
